Compound activity from PubChem.
Compounds with a hit are over-represented: about 0.86% of the library has one in this group of screens.
HIV TAR-Tat: TAR RNA-Tat peptide displacers, HIV-1, primary screen, biochemical, FRET, FAM/TAMRA-labeled Tat; HIV-1 TAR RNA, Tat peptide displacement FRET; hits give high values; z-score (concentration not given with the values); hit rate 0.6% among 100,000; active = z-score of 3 or more in at least 2 runs
CDC25B-CDK2 inh: primary biochemical HTRF screen for blockers of M-phase inducer phosphatase 2 binding to CDK2/cyclin A | HTRF CDC25B-CDK2/CyclinA binding, anti-His/anti-Flag; hits give high values | AID 1259370, 2018 | z-score (test concentration not listed) | P30305+P24941 | hit rate 0.72% among 94,000; in the data active = z-score above about 3.2
* marks the source's active call; other numbers are inactive results; / = no result given; ! = a repeat was not active.

SMILES	HIV TAR-Tat	CDC25B-CDK2 inh
Cc1cc(OCC(=O)Nc2ccc(OC(F)(F)F)cc2)c2ccccc2n1	/	-0.18
O=c1c(O[C@@H]2O[C@H](CO)[C@H](O)[C@H](O)[C@H]2O)c(-c2ccc(O)c(O)c2)oc2cc(O)cc(O)c12	27*	/
CCCN1CCN(S(=O)(=O)c2ccc3[nH]c(=O)ccc3c2)CC1	3	/
CCCN[C@H]1CCc2nc(N)sc2C1	11*!	-0.45
COc1ccc(/C=C/C(=O)O)cc1OC	0.69	/
Cc1ccccc1N1CSC2=C(C#N)C(c3ccc(F)cc3)CC(=O)N2C1 (configuration not stated)	-1.9	4.4*
O=c1[nH]c(Nc2ccccc2)cc2ccccc12	-7.4	16*
COc1cccc(C2CC(=O)N3CN(c4ccccc4F)CSC3=C2C#N)c1OC (configuration not stated)	-0.9	4.2*
COc1cc(OC)cc(C(=O)Nc2nc3c(s2)Cc2cc(OC)ccc2-3)c1	-0.26	-0.69
COc1cc(/C=C/C(=O)O)ccc1O	1.5	/
CCc1n[nH]c(=S)c2cc3occc3n12	-0.47	4.2
CN1CCN(S(=O)(=O)c2ccc3c(c2)OCC(C(=O)N2CCOCC2)O3)CC1 (configuration not stated)	1.1	/
COC(=S)Nc1ccccc1	/	3.5
Cc1ccc(-n2cc3c(c2-c2ccc(Br)cc2)c(=O)n(C)c(=O)n3C)cc1	-0.23	-1.6
CCOC(=O)CC(=O)CSc1nc(C)c2ccc(C)cc2n1	-7.6	-1.8
COc1ccc(Nc2nc(-c3cc4c(ccc5ccccc54)oc3=O)cs2)cc1	/	10*
CC1CC(=O)Nc2ccccc2N1C(=O)c1ccco1 (configuration not stated)	-1.1	-2.2
CSc1ccc(C2CC(=O)N3CN(c4ccccc4F)CSC3=C2C#N)cc1 (configuration not stated)	2.3	0.14
CSc1ccc(C2CC(=O)N3CN(Cc4ccco4)CSC3=C2C#N)cc1 (configuration not stated)	0.97	2
N[C@H](C(=O)O)[C@H]1C[C@@H]1C(=O)O	/	7.7*
Cc1ccc2[nH]c3c(=O)n(CCN4CCCCC4C)cnc3c2c1 (configuration not stated)	1	-1.3
O=C(Nc1ccc2c(c1)nc1n2CCN(C2CCCCC2)C1)c1ccco1	31*	7.1*
O=C1NC(=S)N/C1=C/c1ccc(-c2cc(C(=O)O)ccc2Cl)o1	/	3.6*
Cc1cc(=O)c2c(O)c3c(O)cc(O)c4c5c(O)cc(O)c6c(O)c7c(=O)cc(C)c8c1c2c(c34)c(c65)c78	7.8*	/
CCCCNC(=O)Nc1cn(CC(C)C)c(=O)c2ccccc12	-0.08	/
SMILES	HIV TAR-Tat	CDC25B-CDK2 inh
CN(C)c1cc(-c2cc(OCC(F)(F)F)ccc2OCC(F)(F)F)oc(=O)c1Cl	/	-0.13
Oc1ccc2ncccc2c1C(Nc1ccccn1)c1ccc(Cl)cc1 (configuration not stated)	2.1	2.6
O=[N+]([O-])c1ccc(N2CCN(c3ccccc3)CC2)s1	3.5	/
COc1cc(C(=O)NC(NC(=S)Nc2cccc3ccccc23)C(Cl)(Cl)Cl)cc(OC)c1OC (configuration not stated)	/	5.1*
Oc1cc(O)c2c(c1)O[C@H](c1ccc(O)c(O)c1)[C@@H](O)C2	11	-0.87
COC(=O)c1cc2oc3ccccc3c2n1CC(=O)NCc1ccco1	8*	4.1
COc1ccc(C(=O)CSc2ccc(-c3cccs3)nn2)cc1	0.45	/
CCn1c(SCC(=O)Nc2ccc3c(c2)OCO3)nc2c(c1=O)SCC2	0.84	-0.74
O=C1Nc2cc(Cl)ccc2SC2CCCCC2O1 (configuration not stated)	/	20*
COc1nc2ccc(C)cc2cc1-c1noc(-c2ccncc2)n1	0.7	-13
Cc1cc(-c2ccc(S(=O)(=O)Nc3ccc(Cl)cc3C)o2)n[nH]1	1.8	/
O=C1CC(c2ccc(Cl)cc2)Cc2nc(N3CCN(Cc4ccccc4)CC3)ncc21 (configuration not stated)	-9.2	-1.7
Cc1ccc(-n2nc3ccc(N)cc3n2)cc1	-0.96	-0.46
Cc1cc(C)nc(Nc2nc(-c3ccc(O)c(O)c3)cs2)n1	29*	1.1
CC(C)OCCCNC(=O)Cn1ncn2c(cc3cc(F)ccc32)c1=O	-1.1	-1.1
CC1=C(C(=O)OCC2CCCO2)C(c2ccccc2F)C2=C(CC(C)(C)CC2=O)N1 (configuration not stated)	0.14	-0.72
COc1cccc2c1NC(c1cccc3ccccc13)C1CC=CC21 (configuration not stated)	6.4*	-0.13
COc1ccc(Oc2ccc([N+](=O)[O-])cc2-c2nc(-c3ccccn3)no2)cc1	/	-1.5
Clc1cc2c(c3ncccc13)OCN(CCc1ccccc1)C2	/	-3.5
